# Measured values published in ChEMBL document CHEMBL1201862, “PubChem BioAssay data set” (2004).
# Out of some 400,000 compounds screened, about 2,100 (0.53%) were called active. About 14% were inconclusive and are not listed. This is one part of a sample in which actives are shown more often than they occur. The rule behind the calls is not given here.
# Biological target: Ataxin-2 (Homo sapiens) (UniProt Q99700)
# Experiment: qHTS for Inhibitors of ATXN expression.
# Format: functional
# Ataxin-2 (Homo sapiens), sequence (Q99700 whole entry): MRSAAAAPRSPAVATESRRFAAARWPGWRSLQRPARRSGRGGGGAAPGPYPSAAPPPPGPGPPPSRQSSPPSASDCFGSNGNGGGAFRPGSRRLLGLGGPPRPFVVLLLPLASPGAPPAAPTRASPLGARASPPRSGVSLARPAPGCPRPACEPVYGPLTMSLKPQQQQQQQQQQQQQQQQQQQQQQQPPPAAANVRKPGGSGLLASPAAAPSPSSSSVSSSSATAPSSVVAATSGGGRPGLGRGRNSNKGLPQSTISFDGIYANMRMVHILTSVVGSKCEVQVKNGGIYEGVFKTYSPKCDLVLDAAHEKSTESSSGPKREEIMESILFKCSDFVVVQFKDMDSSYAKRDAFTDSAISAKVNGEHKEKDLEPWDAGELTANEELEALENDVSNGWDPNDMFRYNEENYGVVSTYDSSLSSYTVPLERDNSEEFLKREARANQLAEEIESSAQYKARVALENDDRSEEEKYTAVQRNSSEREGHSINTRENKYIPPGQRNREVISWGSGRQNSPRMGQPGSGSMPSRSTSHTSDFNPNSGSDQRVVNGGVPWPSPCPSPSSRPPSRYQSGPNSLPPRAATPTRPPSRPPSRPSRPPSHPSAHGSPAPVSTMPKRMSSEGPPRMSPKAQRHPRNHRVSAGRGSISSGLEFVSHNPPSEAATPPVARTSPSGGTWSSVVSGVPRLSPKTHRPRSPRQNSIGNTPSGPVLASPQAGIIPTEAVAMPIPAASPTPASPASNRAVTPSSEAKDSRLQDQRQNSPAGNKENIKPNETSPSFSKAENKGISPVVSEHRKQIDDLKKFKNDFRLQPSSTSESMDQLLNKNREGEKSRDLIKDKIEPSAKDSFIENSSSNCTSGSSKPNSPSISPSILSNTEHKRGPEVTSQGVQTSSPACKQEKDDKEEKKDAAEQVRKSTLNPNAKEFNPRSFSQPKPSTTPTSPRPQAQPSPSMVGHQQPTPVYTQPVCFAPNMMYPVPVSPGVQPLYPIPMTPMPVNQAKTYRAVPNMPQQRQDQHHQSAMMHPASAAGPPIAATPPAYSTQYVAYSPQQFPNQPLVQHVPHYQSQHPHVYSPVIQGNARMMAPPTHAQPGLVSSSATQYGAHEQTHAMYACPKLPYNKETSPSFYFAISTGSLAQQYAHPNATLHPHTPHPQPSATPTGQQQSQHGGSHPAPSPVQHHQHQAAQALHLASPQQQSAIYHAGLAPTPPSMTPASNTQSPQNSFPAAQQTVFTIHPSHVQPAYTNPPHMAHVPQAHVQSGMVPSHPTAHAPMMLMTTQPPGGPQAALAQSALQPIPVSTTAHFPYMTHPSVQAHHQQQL
row,Structure (SMILES),Potency
1,Cc1ccc2c(c1)C(c1ccccc1)N(C(=O)COc1ccc(Cl)cc1Cl)CC(=O)N2 (stereo not drawn),28.2 µM (active)
2,CN1CCN(c2ccc(NC(=O)c3ccc(-c4ccc(Cl)cc4)o3)cc2)CC1,25.1 µM (active)
3,CCCCN=c1nc(S)n(-c2ccccc2)c(C)c1C(C)=O,39.8 µM (active)
4,Cc1ccccc1CS(=O)(=O)Cc1ccc(C(=O)NCCCN2CC(C)CC(C)C2)o1 (stereo not drawn),8.91 µM (active)
5,CSCCC(NC(=O)COc1ccccc1)C(=O)N(C)Cc1ccc(Cl)cc1Cl (stereo not drawn),inactive
6,COC(=O)[C@@]1(Cc2ccc(F)cc2)[C@H]2c3cc(C(=O)N4CCCC4)n(Cc4ccccc4)c3C[C@H]2CN1C(=O)c1ccccc1,25.1 µM (active)
7,CCN(CC)CCOc1ccc2c(c1)C(=NNC(=O)c1ccccn1)c1cc(OCCN(CC)CC)ccc1-2,39.8 µM (active)
8,CCCCc1ccc(Nc2nc(O)cc(CCC)n2)cc1,39.8 µM (active)
9,CN(C)c1nc(NC(C)(C)C)nc(SCC(=O)Nc2ccccc2)n1,inactive
10,COc1ccc([N+](=O)[O-])c(OC)c1C(=O)NC(=O)Nc1c(F)cc(F)cc1F,inactive
11,Cn1c(/C(C#N)=C(\O)c2ccc(Br)s2)nc2ccccc21,inactive
12,CN(C)/C=N/c1nc2nccc(-c3cccs3)n2n1,inactive
13,Nc1cccc2nc3ccccc3cc12,inactive
14,C/C=C(\C)C(=O)OC1CC(C)(C)C[C@H]2C3=CC[C@@H]4[C@@]5(C)CCC(O[C@@H]6O[C@@H](C(=O)O)[C@@H](O)C(O[C@@H]7OC[C@H](O)[C@@H](O)[C@@H]7O[C@@H]7OC(CO)C(O)[C@@H](O)[C@@H]7O)C6O[C@@H]6OC(CO)C(O)C(O)C6O)[C@@](C)(CO)[C@@H]5CC[C@]4(C)[C@]3(C)CC(O)[C@@]12CO (stereo partly drawn),31.6 µM (active)
15,Cc1noc(C)c1COc1ccc(C(=O)OCC(=O)Nc2ccc(S(N)(=O)=O)cc2)cc1,inactive
16,O=C(Nc1ccc(Cl)c(S(=O)(=O)N2CCOCC2)c1)c1ccc(OCC2CCCO2)cc1 (stereo not drawn),11.2 µM (active)
17,CCOc1cc(/C=C2/C(=N)N3C(=NC2=O)SN=C3S(=O)(=O)CC)ccc1OC(=O)c1ccco1,inactive
18,O=C(NCCS(=O)(=O)N1CCN(c2ccccc2)CC1)C1CCCCC1,inactive
19,Cc1nnc(Sc2cc(NCCCO)c([N+](=O)[O-])c3nonc23)s1,21.2 µM (active)
20,O=C(Nc1ccc(Cl)cc1)Nc1cccc2nsnc12,inactive
21,Cc1ccccc1-n1c2nc(=O)n(C)c(=O)c-2cc2ccccc21,inactive
22,O=C(C[C@H]1C[C@H](C(=O)N2CCOCC2)[C@@]2(CCC3CCCC3)c3[nH]c4ccc(Cl)cc4c3CCN2C1=O)NCCCn1ccnc1,28.2 µM (active)

row,Structure (SMILES),Potency
1,COc1ccc(OC)c2cc3ccccc3cc12,17.8 µM (active)
2,CC(C)(C)C(CN1CCCC1)OC(=O)c1ccccc1 (stereo not drawn),inactive
3,CCN(CC(=O)Nc1cc(Cl)ccc1C)C(=O)C1CCCCC1,inactive
4,CCOC(=O)c1sc(-c2ccc(C(F)(F)F)cc2)nc1O,inactive
5,CCOC(=O)c1c(CC(C)C)csc1NC=C1C(=O)CCCC1=O,39.8 µM (active)
6,COc1ccc2nc3c(cc2c1)c(NC(=O)C1CCCO1)nn3CC(C)C (stereo not drawn),inactive
7,O=C(NNC(=O)c1ccc(Cl)cc1Cl)c1cnccn1,inactive
8,COc1ccc2nc(C)cc(SCC(=O)N/N=C/c3cccc4ccccc34)c2c1,22.4 µM (active)
9,CCCCOc1ccccc1C1C(C(=O)OC)=CN(CC)C=C1C(=O)OC,inactive
10,Nc1cc(Cl)nc(N/N=C/c2c(O)ccc3ccccc23)n1,inactive
11,COc1ccc(Nc2cc(C)c3cc(NC(=O)Cc4c(F)cccc4Cl)ccc3n2)cc1,inactive
12,CCN1/C(=C/C=C/c2oc3ccc(-c4ccccc4)cc3[n+]2CC)Oc2ccc(-c3ccccc3)cc21,29.9 µM (active)
13,CCOC(=O)c1ccc(Nc2cnc3ccccc3n2)cc1,inactive
14,NC(=O)N/N=C\c1cc(Br)ccc1O,inactive
15,N#CC1=C(N)Oc2cc(N)ccc2C1c1ccccc1F (stereo not drawn),inactive
16,O=C1C(=O)c2ccccc2C(O)=C1CCCCl,25.1 µM (active)
17,CCc1cc2cc(C)ccc2nc1SCC(=O)NC1CCCC1,inactive
18,COc1ccc(-c2ccc3c(N)c(C(=O)Nc4ccc(C)cc4C)sc3n2)cc1OC,inactive
19,Cc1ccc(NC(=O)N(CCC#N)Cc2ccccc2)cc1,inactive
20,CCN1/C(=C\c2ccc3ccccc3[n+]2CC)Sc2cc(C)ccc21,44.7 µM (active)
21,COC(=O)C1=CN(C2CC2)C=C(C(=O)OC)C1c1ccc(C(=O)OC)cc1,inactive
22,O=C(NNC(=O)c1cc(-c2ccc(Br)cc2)nc2ccccc12)c1csc(N2CCOCC2)n1,inactive

row,Structure (SMILES),Potency
1,CCCCCc1cc(=O)oc2c(C(CCN3CCCC(C)C3)c3ccc(N(C)C)cc3)c(OC)cc(OC)c12 (stereo not drawn),22.4 µM (active)
2,CC1C(C#N)=C(SCC(N)=O)N=C2CC(C)(C)CC(O)=C21 (stereo not drawn),inactive
3,Cc1cc(C)c(S(=O)(=O)Nc2cccc(C(=O)O)c2)cc1S(=O)(=O)Nc1cccc(C(=O)O)c1,inactive
4,COc1ccc(C2c3c(ncn(CCCO)c3=N)Oc3ccc4ccccc4c32)cc1 (stereo not drawn),25.1 µM (active)
5,O=C(NCc1ccccc1)c1cc2ccc(O)cc2oc1=O,inactive
6,OC(CN1CCN(C(c2ccccc2)c2ccccc2)CC1)c1ccc(Br)cc1 (stereo not drawn),inactive
7,COc1ccc(C2C(C(=O)c3ccco3)=C(O)C(=O)N2c2nnc(C)s2)cc1 (stereo not drawn),inactive
8,CCOc1ccccc1NC(=O)COC(=O)C(Cc1ccccc1)NC(=O)c1ccco1 (stereo not drawn),inactive
9,CCCCCCCN(C(=O)CCl)c1cccc(C)c1,14.1 µM (active)
10,Cc1cc(NC(=O)Nc2ccc(OCc3ccccc3)cc2)n(C)n1,inactive
11,Cc1ccc(Cn2c(C(=O)O)c(CNCCc3ccco3)c3ccc(C)cc32)cc1,39.8 µM (active)
12,CN(Cc1ccccc1)S(=O)(=O)c1csc(C(N)=O)c1,inactive
13,CCCCN1C(=O)c2cccc3cc(O)cc(c23)C1=O,inactive
14,CCC(=O)Nc1cc2nc(O)cc(C)c2cc1C,inactive
15,CCN1CCN(c2cc(C)c3cc(NC(=O)c4cc(Br)ccc4Cl)ccc3n2)CC1,31.6 µM (active)
16,Cc1cc2nc3c(=O)n(Cc4ccccc4)c(=O)[nH]c3nc2cc1N,inactive
17,O=C(NCc1ccccc1Cl)[C@H]1CCCN1C(=O)[C@H]1CCCN1C(=O)c1cccc2ccccc12,10 µM (active)
18,COc1ccc(NC(=O)c2cc3c(=O)n(C)c4ccccc4c3s2)cc1OC,inactive
19,CCOc1cc(/C=C2/C(=O)ON=C2C)cc(Br)c1O,inactive
20,O=C(COC(=O)/C=C/C(=O)OCC(=O)NC12CC3CC(CC(C3)C1)C2)NC12CC3CC(CC(C3)C1)C2,31.6 µM (active)
21,CC(=O)/C=C/n1c(=S)oc2ccccc21,9.47 µM (active)
22,NC(=S)NN=Cc1nccc2c(C(F)(F)C(F)(F)C(F)(F)F)cccc12,1 µM (active)

row,Structure (SMILES),Potency
1,O=C(CCCCn1c(=O)[nH]c2ccsc2c1=O)NCc1ccc2c(c1)OCO2,inactive
2,Cn1cnnc1SCC(=O)Nc1cccc(S(=O)(=O)N2CCOCC2)c1,inactive
3,CCOc1ccccc1N(C)C(=O)c1cc2c(=O)n(CC)c3ccccc3c2s1,39.8 µM (active)
4,CCOc1ccc(S(=O)(=O)NCC(c2ccc3c(c2)OCO3)N2CCN(C)CC2)cc1 (stereo not drawn),inactive
5,CCCCCCNC(=O)O[C@H]1Cn2c(=O)n(CCCCCC)c(=O)n2[C@@H]2CN(S(=O)(=O)c3ccc(C)cc3)C[C@]12O,25.1 µM (active)
6,Cc1ccc(Cn2c(C(CO)Nc3nc(-c4ccc(F)cc4)cs3)nc3ccccc32)cc1 (stereo not drawn),25.1 µM (active)
7,COCCCn1c(=N)c(C(=O)NCc2ccco2)cc2c(=O)n3ccccc3nc21,inactive
8,C(=N\Nc1ncnc2ccccc12)/c1ccccc1,inactive
9,Cc1ccc(N2C(=O)/C(=C\Nc3ccccc3-c3nnc(S)nc3O)c3ccccc3C2=O)c(C)c1,17.8 µM (active)
10,Cc1cc(=O)oc2c3c4c(cc12)OCCN4CCC3,inactive
11,CCCCCCn1c(=O)n2n(c1=O)[C@@H]1CN(S(=O)(=O)c3ccc(C)cc3)C[C@]1(O)[C@@H](OC(=O)NCc1ccccc1)C2,28.2 µM (active)
12,O=C(Cn1nnc(-c2ccccc2)n1)NCC(=O)Nc1ccc(F)c(F)c1F,inactive
13,CCN(CC)c1ccc(/C=N/NC(=O)c2cccc(S(=O)(=O)Nc3ccccc3OC)c2)c(O)c1,inactive
14,FC(F)(F)c1cnc(C(c2ccccn2)c2nc[nH]n2)c(Cl)c1 (stereo not drawn),inactive
15,O=c1c2ccccc2nc(-c2ccccc2)n1O,inactive
16,COc1ccccc1C1C2=C(CCCC2=O)N(CC(=O)O)C2=C1C(=O)CCC2,inactive
17,O=[N+]([O-])c1ccc(-c2csc(N3CCCCCC3)n2)cc1,inactive
18,CC(C(=O)N1CCOCCOCCOCCOCCOCC1)N1C(=O)c2ccccc2C1=O (stereo not drawn),inactive
19,C[C@H](NC(=O)c1[nH]cnc1C(=O)N[C@@H](Cc1ccccc1)C(=O)OC(C)(C)C)C(=O)OC(C)(C)C,39.8 µM (active)
20,OC(c1cccc(Cl)c1)c1nc(-c2ccc(C(F)(F)F)cc2)c[nH]1 (stereo not drawn),39.8 µM (active)
21,CCC(C)Sc1nc(O)c2cnn(-c3ccc(F)cc3)c2n1 (stereo not drawn),inactive
22,O=c1c2c(-c3ccccc3)csc2nc2c3ccccc3c(NCCN3CCOCC3)nn12,inactive
